Vc quorum ag: quorum light induction in luxS cqsA deficient V. cholerae; V. cholerae BH1578 lux reporter, luminescence, 6 h; AID 588436; 350,000 compounds, 0.16% hits; activation, % at 18.7 µM; in the data active means activation mostly above about 9.7%, no sharp cut-off
GDH-TPI counter-1: GDH-TPI coupled enzyme inhibition counter-screen | inhibition, % at 4.8 µM | GDH-TPI coupled enzyme counterscreen, NADH absorbance | AID 588335 | 360,000 compounds, 1.2% hits; in the data active means inhibition above about 30%
3CLpro inhibitor: SARS-CoV 3CLpro protease inhibition. inhibition, % at 6 µM. recombinant SARS-CoV 3CLpro, quenched FRET peptide cleavage. 290,000 compounds, 0.14% hits. P0C6X7; in the data active means inhibition above about 12%
Mtb FBA inh: inhibitors of M. tuberculosis fructose-bisphosphate aldolase. P9WQA3. purified M. tuberculosis FBA, fluorescence read-out. inhibition, % at 1 µM. 360,000 compounds, 2.3% hits. AID 588726
Target sequence (P9WQA3 whole entry, looked up): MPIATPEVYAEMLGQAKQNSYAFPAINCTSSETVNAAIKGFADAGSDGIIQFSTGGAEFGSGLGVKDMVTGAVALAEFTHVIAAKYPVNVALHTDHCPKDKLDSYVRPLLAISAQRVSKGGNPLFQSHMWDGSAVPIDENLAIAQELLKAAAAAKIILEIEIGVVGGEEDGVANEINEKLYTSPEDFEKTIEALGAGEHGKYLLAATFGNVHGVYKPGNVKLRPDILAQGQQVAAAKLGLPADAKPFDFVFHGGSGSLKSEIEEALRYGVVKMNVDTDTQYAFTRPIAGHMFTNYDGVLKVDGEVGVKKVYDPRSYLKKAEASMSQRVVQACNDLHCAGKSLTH
PrPC TRFRET: reduces human prion protein on the cell surface; P04156; cell surface PrPC, TR-FRET read-out; inhibition, % at 13.8 µM; 370,000 compounds, 0.43% hits; in the data active means inhibition above about 24%
Mtb FBA inh conf: confirmation of M. tuberculosis fructose-bisphosphate aldolase inhibitors | 5,600 compounds, 78% hits | AID 651616 | purified M. tuberculosis FBA, fluorescence read-out | inhibition, % at 1 µM | shares compounds with Mtb FBA inh
GDH-TPI counter-2: inhibits GDH-TPI coupling enzymes, flagging Mtb FBA hits; shares compounds with Mtb FBA inh; GDH-TPI coupled enzyme counterscreen, fluorescence; inhibition, % at 1 µM; 5,600 compounds, 81% hits; in the data active means inhibition above about 10%
GDH-TPI DR: inhibits GDH-TPI coupling enzymes in dose response; shares compounds with Mtb FBA inh; IC50, µM; GDH-TPI coupled enzyme assay, fluorescence, artifact counterscreen; 170 compounds, 79% hits; AID 652145; call rule not given here
Large screens that a line does not name were inactive (follow-up assays come after a bar, where shown). An excerpt weighted towards active compounds, which were near 3.9% of everything screened. Unless noted, no stated cut-off is given here; in the data, active means inhibition above about 27%; inactive means the rest.

CCOc1c2ccc(C(=O)NCc3ccc(C)cc3)cc2nn1CC	Mtb FBA inh 67 | Mtb FBA inh conf 67 | GDH-TPI counter-2 45
COc1ccc(-c2oc3ncnc(NCCCN(C)C)c3c2-c2ccc(OC)cc2)cc1	Mtb FBA inh 46 | Mtb FBA inh conf 69 | GDH-TPI counter-2 72
O=C(O)c1ccc(C2Nc3ccccc3C(=O)N2Cc2ccccc2)cc1 (stereo unspecified)	Mtb FBA inh 76 | Mtb FBA inh conf inactive | GDH-TPI counter-2 inactive
Cc1ccnc(SCc2cn3c(C)cc(C)nc3n2)n1	Mtb FBA inh 99.7 | Mtb FBA inh conf 45.7 | GDH-TPI counter-2 48.1
O=C(O)Cn1c(=O)c(-c2ccccc2)nc2ccccc21	Mtb FBA inh 56 | Mtb FBA inh conf 119 | GDH-TPI counter-2 88
C/C(=N\Nc1ccccn1)c1ccc(C(C)C)cc1	none
Cc1ccc(CN2CCN(/N=C/C(Br)=C\c3ccccc3)CC2)cc1	none
CCN1C(=O)N(CC)c2cccc3cccc1c23	none
CCc1cc(=O)oc2cc(OCc3nn[nH]n3)ccc12	Mtb FBA inh 31 (no result: PrPC TRFRET) | Mtb FBA inh conf active | GDH-TPI counter-2 active
CCOC(=O)Nc1ccc2c(COC(=O)c3ccccc3O)cc(=O)oc2c1	Mtb FBA inh 56 | Mtb FBA inh conf 38 | GDH-TPI counter-2 32
CCOC1=C2[C@H](c3ccccc3)N(S(=O)(=O)c3ccc(C)cc3)[C@H](C(C)C)[C@H]2n2c(=O)n(-c3ccccc3)c(=O)n2C1	none (no result: Vc quorum ag, GDH-TPI counter-1, 3CLpro inhibitor)
O=C(NCCc1ccccc1)OCc1cn(Cc2ccccc2F)nn1	none (no result: Vc quorum ag, GDH-TPI counter-1, 3CLpro inhibitor, Mtb FBA inh)
CCC(C)(C)n1nnnc1C(c1cc2ccc(OC)cc2[nH]c1=O)N1CCCCC1 (stereo unspecified)	none
Cc1ccn2cc(CCNC(=O)C3CC=CCC3C(=O)O)nc2c1 (stereo unspecified)	Mtb FBA inh 31 | Mtb FBA inh conf active | GDH-TPI counter-2 active
COC(=O)CC/C(O)=C1\C(=O)CC(C)(C)CC1=NCCc1nc2ccccc2[nH]1	none
CS(=O)(=O)NN1C(=O)c2ccccc2NC1c1ccccc1F (stereo unspecified)	none
CN(C)CCCN=c1cc(-c2ccccc2)oc2ccc(Cl)cc12	none
O=C1CN(Cc2ccccc2)C(=NCc2ccco2)S1	Mtb FBA inh 28 | Mtb FBA inh conf 184 | GDH-TPI counter-2 163
CC(C)C[C@H]1C(=O)N2CCC[C@H]2[C@]2(O)O[C@](NC(=O)[C@@H]3C=C4c5cccc6[nH]cc(c56)C[C@H]4N(C)C3)(C(C)C)C(=O)N12	none (no result: 3CLpro inhibitor, PrPC TRFRET)
COc1ccc(C(=O)C[C@@H]2OC[C@H](C(C)C)N2S(=O)(=O)c2ccc(C)cc2)cc1OC	none (no result: Vc quorum ag, GDH-TPI counter-1, 3CLpro inhibitor, Mtb FBA inh)
O=S1(=O)N[C@H](Cc2ccccc2)COc2cccc(N3CCC[C@@H]3CO)c21	none (no result: Vc quorum ag, GDH-TPI counter-1, 3CLpro inhibitor, Mtb FBA inh)
Nc1c(C(=O)NCCN2CCOCC2)c2nc3ccccc3nc2n1-c1ccc2c(c1)OCO2	none
O=C(N/N=C/c1ccsc1)c1c[nH]c2ccccc12	none
O=C(Cn1cc([N+](=O)[O-])nc1[N+](=O)[O-])N1CCN(c2ccccc2)CC1	none
CCCCN(C)C(=O)CCC(=O)Nc1ccc2nc(N3CCOCC3)cc(C)c2c1	Mtb FBA inh 49 | Mtb FBA inh conf 154 | GDH-TPI counter-2 125
CCCc1cc(=O)oc2cc(C)cc(OC(C)C(=O)NCCCN3CCOCC3)c12 (stereo unspecified)	Mtb FBA inh 80 | Mtb FBA inh conf inactive | GDH-TPI counter-2 inactive
O=C(NNC1=Nc2ccccc2SC1)c1ccc(F)cc1	none
CC(C)c1ccccc1-n1c(SCc2cc(=O)oc3ccc4ccccc4c23)nnc1-c1cccnc1	none
CCCCc1cc(=O)oc2cc(OCc3nn[nH]n3)c(Cl)cc12	none
O=c1c2c(nc3cc(-c4cccc(F)c4)[nH]n13)CCC2	Mtb FBA inh 37 | Mtb FBA inh conf inactive | GDH-TPI counter-2 inactive
Cc1nc(-c2cccc3ccccc23)ccc1C(=O)O	Mtb FBA inh 41 | Mtb FBA inh conf 75 | GDH-TPI counter-2 67
Cc1nc(CCNS(=O)(=O)c2cccnc2)cs1	none
CCN(CC)c1ccc(C(=O)OCc2cc(=O)oc3cc(O)ccc23)cc1	GDH-TPI counter-1 32, Mtb FBA inh 72 | Mtb FBA inh conf inactive | GDH-TPI counter-2 inactive
Cc1cccc(S(=O)(=O)NC(=O)C2(C)CCN2C(=O)Cc2ccc(-c3ccccc3)cc2)c1 (stereo unspecified)	none (no result: 3CLpro inhibitor)

Source: PubChem BioAssay (several laboratories)
